Shown are actives, neighbours in structure and some others; about 12% of the full set was active somewhere.
Sm TGR block: qHTS Assay for the Inhibitors of Schistosoma Mansoni Peroxiredoxins; Potency, µM (series often up to 114 µM), for inactives: at the top dose activity change, negative = inhibition, most hits filed as inhibitors; Schistosoma mansoni thioredoxin glutathione reductase (TGR), Q962Y6; 360,000 compounds, 3% hits; purified TGR, DTNB reduction, TNB absorbance 405 nm; also: % is scaled to controls: 0 for no effect and ±100 for the full control effect; nearly all actives have a fitted effect of over 60% in size
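TGR 20 nM + NADPH 100 uM (dispensed conc.), cpd preinc 15 min RT; start with NADPH (500 uM addition) then DTNB (15 mM addition). Kinetic TNB absorbance, 405 nm filter. Four-parameter Hill fit across titration.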
Pf growth 96h: Primary qHTS for delayed death inhibitors of the malarial parasite plastid, 96 hour incubation | P. falciparum luciferase reporter growth, 96 h | Potency, µM (titrated, usually from 28.7 µM), for the others: at the top dose activity change, negative = inhibition, most hits filed as inhibitors | AID 504834, 2011 | 320,000 compounds, 6.9% hits; also: % is scaled to controls: 0 for no effect and ±100 for the full control effect
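Delayed-death screen, second-generation endpoint: infected erythrocytes, 2% hematocrit, 0.05% parasitemia final; 96 hours at 37 C, 5% CO2; luciferase detection reagent; luminescence decrease equals reduced growth.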
SARS PLpro yeast: qHTS of Yeast-based Assay for SARS-CoV PLP; S. cerevisiae expressing SARS-CoV PLpro, growth rescue; Potency, µM (doses to about 32.9 µM), for inactives: at the top dose activity, positive = growth rescue, most hits filed as activators; 330,000 compounds, 0.19% hits; AID 485353, 2010; calls by dose curve; also: 0% is about no effect; nearly all actives have a fitted effect of over 55% in size
Pf growth 48h: Primary qHTS for delayed death inhibitors of the malarial parasite plastid, 48 hour incubation; P. falciparum luciferase growth in erythrocytes, 48 h; Potency, µM (highest dose often 28.7 µM), without a hit: at the highest dose activity change, negative = inhibition, usual class: inhibitors; 310,000 compounds, 5.9% hits; AID 504832, 2011; also: % is scaled to controls: 0 for no effect and ±100 for the full control effect
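Parasite viability was followed by luminescence of a genomically integrated firefly luciferase. Cultures held 0.1% parasitemia at 2% hematocrit (final), incubated under 5% CO2 at 37 C.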
Numbers without * were called inactive; i = inactive; ? = inconclusive; · = no result given. Unless noted, calls follow the shape of the dose curve; as a rule, active = well fitted curve in the direction sought with a large enough effect; inconclusive = small, poorly fitted or top-dose-only effect, or another doubt; inactive = no such curve, though single readings can be large; an effect the other way counts as inactive or inconclusive. Potency is read from the fitted curve at half-maximal effect.

SMILES	Sm TGR block	Pf growth 96h	SARS PLpro yeast	Pf growth 48h
Cc1ccccc1CN1CCN(CCCc2ccccc2)C(CCO)C1 (stereo not drawn)	-12%	4%	-9%	?
CN(C)c1cccc(C(=O)OC(C(=O)Nc2ccc(Cl)cc2C(F)(F)F)c2ccccc2)c1 (stereo not drawn)	-2%	12µM*	-29%	?
CCOC(=O)C1CCN(c2c(NC3CCCCCCC3)c(=O)c2=O)CC1	-14%	?	-21%	-6%
CCOC(=O)c1c(C)[nH]c(C)c1S(=O)(=O)N(C)CC(=O)Nc1ccc(C)cc1Br	4%	·	·	·
Cc1ccc(S(=O)(=O)Cc2ccc(C(=O)N3CCN(c4ccc(F)cc4)CC3)o2)cc1	0%	?	0%	·
Cc1cc(C)cc(N=Cc2ccc([N+](=O)[O-])s2)c1	?	-17%	-78%	0%
COC(=O)C1CC23C=CCN4CCC5(c6ccccc6NC15C2C)C43 (stereo not drawn)	?	-5%	2%	1.5µM*
COc1ccc(CNC(=O)C(C)n2c(=O)cc(C)c3c(C)nn(-c4ccccc4)c32)cc1 (stereo not drawn)	-5%	·	·	·
CCOC(=O)C[n+]1c(C)ccc2c1CCC2	3%	8.3µM*	0%	-6%
Cc1cccc(CSc2nnc3c(n2)[nH]c2ccccc23)c1	5%	1.9µM*	1%	1.5µM*
c1ccc(C(c2ccccc2)c2ccn[nH]2)cc1	16%	-20%	-1%	-23%
O=C1/C(=C\c2ccc(-c3ccccc3Cl)o2)SC(=S)N1CC1CCCO1 (stereo not drawn)	-29%	0%	-4%	8%
O=C(COC(=O)C12CC3CC(CC(O)(C3)C1)C2)Nc1ccc(Br)cc1F	2%	371%	-6%	i
O=C(NCC1CC1)[C@@H]1C[C@H]1[C@@H](NP(=O)(c1ccccc1)c1ccccc1)c1ccccc1	-14%	?	-11%	-6%
CC(=O)c1ccc(S(=O)(=O)N2CCN(c3nc(-c4cccnc4)nc4ccccc34)CC2)cc1	2%	?	-5%	8.3µM*
CCC(=O)N1CCc2cc(S(=O)(=O)NC(Cc3ccccc3)C(=O)NCc3ccc(F)cc3)ccc21 (stereo not drawn)	-1%	·	·	·
CCOc1ccccc1NC(=O)CN1C(=O)C2(SCC(=O)N2c2ccc(C)cc2)c2ccccc21 (stereo not drawn)	-2%	·	·	·
COc1ccccc1N1CCN(C(c2cc3cc(C)ccc3[nH]c2=O)c2nnnn2C2CCCC2)CC1 (stereo not drawn)	?	12%	2%	?
COc1cc(-c2nc(C(=O)NC3CCCCC3)cc3c2[nH]c2ccccc23)cc(OC)c1OC	6%	?	-6%	6.6µM*
Cn1cnc([N+](=O)[O-])c1Sc1ncn[nH]1	2.8µM*	?	0%	?
COC(=O)c1cn(NC(=O)C2CCCO2)c(=O)c2ccccc12 (stereo not drawn)	-25%	12µM*	11%	1%
CCOC(=O)c1c(CSc2ccccc2)oc2cc(Br)c(O)c(CN(C)C)c12	-20%	?	0%	2.6µM*
CC1CCN(S(=O)(=O)c2ccc(C(=O)Nc3ncccc3O)cc2)CC1	?	5.2µM*	6%	?
O=C(CN1CCCCC1)N1c2ccccc2CCc2ccccc21	0%	?	6%	·
O=C(Cc1n[nH]c(=O)c2ccccc12)Nc1cccc(S(=O)(=O)N2CCCCCC2)c1	-8%	?	4%	9.3µM*
SMILES	Sm TGR block	Pf growth 96h	SARS PLpro yeast	Pf growth 48h
CCOC(=O)C1(Cc2cccc(F)c2)CCN(CC2CC2)CC1	·	15µM*	-1%	17%
COc1ccccc1N1CCN(C(=O)/C=C/c2ccco2)CC1	50µM*	-20%	-5%	4%
CCOc1ccc(CC(=O)C2C(=O)CC(C)(C)CC2=O)cc1OCC	13µM*	24%	1%	6%
CCOP(=S)(OCC)N1CCOCCOCCN(P(=S)(OCC)OCC)CCOCCOCC1	-14%	?	-1%	6.6µM*
O=C(Nc1ccc2nc(SCC(=O)N3CCCc4ccccc43)sc2c1)c1cccc(Cl)c1	-4%	·	·	·
O=C(NCc1n[nH]c(=O)c2ccccc12)C1CC(=O)N(c2ccccc2)C1 (stereo not drawn)	-11%	0%	1%	27%
CCC1CN(C(=O)C2CCN(S(=O)(=O)c3c(C)noc3/C=C/c3ccc(C)cc3)CC2)c2cc(C)ccc2O1 (stereo not drawn)	3%	·	·	·
O=C(CCN1CCCCO1)N1CCCC(Nc2ccc(F)cc2)C1 (stereo not drawn)	-13%	12µM*	2%	-15%
O=C1/C(=C/c2ccncc2)SC(=S)N1C1CCCCC1	-15%	?	1%	-3%

Source: PubChem BioAssay
